High-throughput results: PubChem, several laboratories
An excerpt weighted towards active compounds, which were near 4.1% of everything screened.
FBA Mtb inh = inhibitors of M. tuberculosis fructose-bisphosphate aldolase | purified M. tuberculosis FBA, fluorescence read-out | actives 2.3% (n = 360,000) | inhibition, % at 1 µM | P9WQA3
Target sequence (P9WQA3 whole entry, looked up): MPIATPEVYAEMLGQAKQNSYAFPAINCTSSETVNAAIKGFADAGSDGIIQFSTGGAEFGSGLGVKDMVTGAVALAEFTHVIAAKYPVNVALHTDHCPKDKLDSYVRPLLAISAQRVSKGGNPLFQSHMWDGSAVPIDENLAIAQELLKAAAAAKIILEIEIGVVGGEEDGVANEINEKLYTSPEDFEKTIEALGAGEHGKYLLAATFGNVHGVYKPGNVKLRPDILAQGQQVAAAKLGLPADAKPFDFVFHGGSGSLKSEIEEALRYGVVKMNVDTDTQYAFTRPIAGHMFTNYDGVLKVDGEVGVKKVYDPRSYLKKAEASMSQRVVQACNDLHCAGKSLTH
RecA splice inh = Mtb RecA intein splicing inhibition | P9WHJ3 | cell-free RecA intein splicing, fluorescence | inhibition, % (concentration not given with the values) | actives 0.75% (n = 290,000); in the data active = inhibition above about 30%
GDH-TPI counter-1 = inhibits GDH-TPI coupling enzymes, artifact for Mtb FBA screen. GDH-TPI coupled enzyme counterscreen, NADH absorbance. inhibition, % at 4.8 µM. actives 1.2% (n = 360,000); in the data active = inhibition above about 30%
Vc quorum ag = quorum light induction in luxS cqsA deficient V. cholerae | activation, % at 18.7 µM | V. cholerae BH1578 lux reporter, luminescence, 6 h | actives 0.16% (n = 350,000); in the data active = activation mostly above about 9.7%, no sharp cut-off
UGM FP inh = Mtb UDP-galactopyranose mutase inhibition. P9WIQ1. purified UGM, fluorescence polarization probe displacement. inhibition, % at 10 µM. actives 0.06% (n = 320,000); in the data active = inhibition above about 10%, passing the limit was not always enough
Rv3671c inh = inhibitors of M. tuberculosis serine protease Rv3671c. actives 0.048% (n = 320,000). P9WHR9. inhibition, % at 5.96 µM. AID 2606; in the data active = inhibition above about 38%;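 note: extracellular domain of Rv3671c used as enzyme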
Mtb FBA inh conf = Mtb FBA inhibition, confirmed; purified M. tuberculosis FBA, fluorescence read-out; AID 651616; shares compounds with FBA Mtb inh; inhibition, % at 1 µM; actives 78% (n = 5,600)
GDH-TPI counter-2 = counter-screen for M. tuberculosis FBA inhibitors: GDH-TPI coupled enzyme inhibition; actives 81% (n = 5,600); shares compounds with FBA Mtb inh; GDH-TPI coupled enzyme counterscreen, fluorescence; AID 652141; inhibition, % at 1 µM; in the data active = inhibition above about 10%
A number is an active result; 0 = inactive; - = no result shown; + = active, no number; ! = not confirmed by another sample. Cut-off read from the data, not from the text of the source, unless noted: active = inhibition above about 27%; inactive = the rest.

SMILES	FBA Mtb inh	RecA splice inh	GDH-TPI counter-1	Vc quorum ag	UGM FP inh	Rv3671c inh	Mtb FBA inh conf	GDH-TPI counter-2
CCOC(=O)c1[nH]c2ccc(OC)cc2c1NC(=O)c1ccccc1C(=O)O	30	0	0	0	0	0	31	31
COc1ccc(-c2sc3ccc(N4CCOCC4)cc3c2C#CC(C)(C)O)cc1	0	-	0	0	0	0	-	-
COc1ccccc1-c1oc2ccccc2c1-c1ccc2cc[nH]c2c1	0	-	0	0	0	0	-	-
COc1ccc(C(=O)NCC2(c3ccc(OC)c(OC)c3)CCCC2)c(OC)c1	0	0	0	0	0	0	-	-
COc1cc2[nH]c(=O)c(C(=O)NCCCN3CCOCC3)c(O)c2cc1OC	39	0	0	0	0	0	29	18
CC1CN(S(=O)(=O)c2ccc(C(=O)Nc3ccc(S(=O)(=O)Nc4nccs4)cc3)cc2)CC(C)O1 (stereo unspecified)	0	0	0	0	0	0	-	-
CCc1c(C)[nH]c2nc3ccccc3n2c1=O	0	0	0	0	0	0	-	-
CC1(C)OC(=CC=Nc2ccc(Cl)cc2)OC1(C)C	49	0	0	0	0	0	+	+
COc1cccc(C(=O)Nc2ccc(-c3nc4ccccc4o3)c(O)c2)c1	43	0	33	0	0	0	46	33
Cc1ccccc1N(C(=O)c1snc(C(N)=O)c1N)C(C(=O)NC1CCCCC1)c1ccc(O)cc1 (stereo unspecified)	35	0	0	0	0	0	0	0
COc1ccc(Nc2nc(Nc3ccc(OC)cc3)nc(SC3=NCCS3)n2)cc1	41	0	0	0	0	0	116	77
Cn1c2ccccc2c2c(C(=O)N3CCC4(CC3)OCCO4)cn(C3CCCC3)c(=O)c21	28	0	0	0	0	0	58	47
COc1cc2cc(C(=O)N(C)C3CCS(=O)(=O)C3)[nH]c2cc1OC (stereo unspecified)	30.8	0	0	0	0	0	0	0
CCN1CCN(C(C(=O)NC2CCCCC2)c2ccnc3ccccc23)CC1 (stereo unspecified)	0	-	-	-	-	-	-	-
Cc1cc(C)c(C(O)c2ncc(-c3cccc4ccccc34)[nH]2)c(C)c1 (stereo unspecified)	57.0	-	0	0	-	-	89.2	69.0
COc1ccc(/C=N/Nc2nc(-c3cccnc3)nc3ccccc23)cc1OC	0	0	0	0	0	0	-	-
Cn1c(=O)cc(OCCCC(=O)N2CCC3(CC2)OCCO3)c2ccccc21	0	-	0	0	0	0	-	-
CC(C)NC(=O)Nc1cccc2c1O[C@H](CN(C)S(=O)(=O)c1ccccc1)[C@@H](C)CN([C@H](C)CO)C2=O	39.0	-	0	0	0	0	59.2	61.3
COc1ccc(NC(=S)NCC2CCCO2)c(C)c1 (stereo unspecified)	0	0	0	0	0	0	-	-
O=C(Nc1nccs1)c1ccccc1N=Cc1ccccc1	87.5	0	0	0	0	0	0	0
O=C(NCc1ccccc1)c1ccco1	0	0	0	0	0	0	-	-
CCOC(=O)CNC(=O)CN1CCC(c2nc3ccccc3[nH]2)CC1	0	0	0	0	0	0	-	-
Cc1[nH]nc2c1C(c1ccsc1)C1=C(CC(C)(C)CC1=O)N2 (stereo unspecified)	55.4	0	0	0	0	0	51.3	38.5
CCN(CC)c1ccc2c(C)c(Cl)c(=O)oc2c1	67	0	0	0	0	0	65	54
Cc1ccccc1NC(=O)CNc1ccccc1C(=O)NCc1ccco1	48	0	0	0	0	0	166	143
SMILES	FBA Mtb inh	RecA splice inh	GDH-TPI counter-1	Vc quorum ag	UGM FP inh	Rv3671c inh	Mtb FBA inh conf	GDH-TPI counter-2
CSc1nc(C)c2cc(C)oc2n1	0	0	0	0	0	0	-	-
CC12CCC(C(=O)NNC(=O)c3ccc(Br)cc3)(OC1=O)C2(C)C (stereo unspecified)	0	0	0	0	0	0	-	-
COc1ccc2cc(C(=O)N3CCN(Cc4ccc5c(c4)OCO5)CC3)[nH]c2c1	0	0	0	0	0	0	-	-
CCOc1c2ccc(C(=O)NCc3ccc(C)cc3)cc2nn1CCOC	44	0	0	0	0	0	142	117
O=C1Nc2ccccc2C12Nc1ccccc1-c1nc3ccccc3n12 (stereo unspecified)	0	0	0	0	0	0	-	-
Cc1cc(C)n2cc(CSc3ncn[nH]3)nc2n1	95	0	0	0	0	0	0	0
O=c1c2ccccc2nc2c3ccccc3c(NCc3ccccn3)nn12	79	0	0	0	0	0	+	180
Cc1cc(OCc2cc(C(=O)N(C)CCc3cnn(C)c3)no2)cc(C)c1Cl	0	0	0	0	0	0	-	-
Cc1c(C(=O)OCC(=O)N2C(C)CCCC2C)oc2ccccc12 (stereo unspecified)	0	0	0	0	0	0	-	-
CN1CCCN(C(=O)c2cccc3ccccc23)CC1	0	0	0	0	0	0	-	-
OCCNc1nc(-c2ccccc2)c2ccccc2n1	52	0	0	0	0	0	171	148
COC(=O)C1=CN(c2ccc(Cl)cc2)C=C(C(=O)OC)C1c1ccc([N+](=O)[O-])cc1	0	0	0	0	0	-	-	-
O=C(N/N=C/c1ccncc1)c1ccccn1	0	0	0	0	0	0	-	-
COCCNC(=O)c1c(N)n(Cc2ccco2)c2nc3ccccc3nc12	83.1	0	0	0	0	0	76.1	67.0
O=c1[nH]c(NCCO)c(N=Cc2ccccc2)c(=O)[nH]1	85	0	0	0	0	0	108	94
COCCn1cc(C(=O)NCCCOC(C)C)c2c3ccccc3n(C)c2c1=O	30	0	0	0	0	0	128	112
Cc1cc(C)cc(C(=O)Oc2cc(C)[nH]c(=O)c2[N+](=O)[O-])c1	0	0	0	0	0	0	-	-
Cc1ccc2c(c1)c1c3n2CCNC3CCC1 (stereo unspecified)	81!	-	0	0	0	0	44	37
c1ccc(Cn2ncc3ccccc32)cc1	0	0	0	0	0	0	-	-
O=C([O-])c1cc(-c2ccccc2)cc(-c2ccccc2)[n+]1Cc1ccccc1	-	0	-	-	0	0	-	-
COc1cccc(C2C3=C(CC(C)(C)CC3=O)Nc3n[nH]c(C)c32)c1 (stereo unspecified)	42.6	0	0	0	0	0	160.8	131.0
